# Measurements from PubChem BioAssay AID2796 (The Scripps Research Institute Molecular Screening Center, 2010).
# The whole screen tested about 320,000 compounds, of which about 8,000 (2.5%) were called active. Only a selection was taken, and actives are over-represented in it overall. Unmarked numbers belong to inactive results. Rule as the data show it: active = activation above about 47%; inactive = the rest.
# Target: Aryl hydrocarbon receptor (Homo sapiens) (UniProt P35869)
# Assay: AHR activators, primary screen, cell-based, luminescence, luciferase reporter, human (AID 2796);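 also: 0% = vehicle wells and 100% = reference agonist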
# Conditions: AHR-responsive luciferase reporter cells, at 5 µM, active compounds read high
# Chain of Aryl hydrocarbon receptor (Homo sapiens) (P35869 whole entry, looked up): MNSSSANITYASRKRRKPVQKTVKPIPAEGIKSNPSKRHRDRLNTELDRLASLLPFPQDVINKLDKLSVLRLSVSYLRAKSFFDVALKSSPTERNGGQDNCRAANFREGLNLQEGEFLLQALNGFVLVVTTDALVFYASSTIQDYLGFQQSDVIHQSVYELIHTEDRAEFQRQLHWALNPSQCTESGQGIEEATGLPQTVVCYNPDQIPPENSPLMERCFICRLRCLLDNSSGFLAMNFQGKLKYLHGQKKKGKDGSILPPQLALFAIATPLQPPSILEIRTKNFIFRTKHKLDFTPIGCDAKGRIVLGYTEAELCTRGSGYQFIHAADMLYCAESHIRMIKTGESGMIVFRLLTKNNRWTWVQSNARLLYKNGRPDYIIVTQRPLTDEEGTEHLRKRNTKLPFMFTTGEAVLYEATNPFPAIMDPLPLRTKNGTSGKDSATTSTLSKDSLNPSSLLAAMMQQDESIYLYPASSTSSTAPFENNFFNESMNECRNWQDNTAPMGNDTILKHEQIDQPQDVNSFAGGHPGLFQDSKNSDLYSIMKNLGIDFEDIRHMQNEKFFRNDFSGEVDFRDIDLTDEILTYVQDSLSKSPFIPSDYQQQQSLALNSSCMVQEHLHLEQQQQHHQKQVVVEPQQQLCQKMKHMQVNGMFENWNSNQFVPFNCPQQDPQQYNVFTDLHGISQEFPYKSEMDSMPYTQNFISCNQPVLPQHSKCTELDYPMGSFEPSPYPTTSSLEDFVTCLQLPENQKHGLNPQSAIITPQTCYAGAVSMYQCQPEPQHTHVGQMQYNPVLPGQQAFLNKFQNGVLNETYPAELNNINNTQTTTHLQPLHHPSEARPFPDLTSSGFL
row,SMILES,activation
1,CCC(=O)NC(=S)Nc1ccc(NC(=O)c2ccco2)c(Cl)c1,84.6% (active)
2,COc1cccc(NC(=O)Cn2cnc3sc(C)c(S(=O)(=O)N4CCN(C)CC4)c3c2=O)c1,3.14%
3,CCOc1ccccc1NC(=O)Nc1cc(OC)ccc1OC,71% (active)
4,C=CCNC(=S)N1CCc2[nH]c3ccccc3c2C1,73.6% (active)
5,O=C(Nc1ccc(Br)c2cccnc12)c1ccc(Cn2cc([N+](=O)[O-])cn2)o1,52% (active)
6,Cc1ccc(-c2noc(CSc3nnnn3-c3ccccc3)n2)cc1,8.65%
7,O=C(C[C@@H]1C/C=C\CCC(=O)OC[C@@H]2CCCN2C1=O)NCCO,2.28%
8,CCN(CC)P(=O)(C(NC(=O)OC)C(F)(F)C(F)(F)C(F)(F)C(F)F)N(CC)CC (configuration not stated),-0.37%
9,CCOC(=O)CCP(=O)(O)C(O)(c1ccccc1)c1ccccc1,-2.52%
10,O=C(Nc1ccc2c(c1)CCC2)c1ccc(Br)s1,12%
11,Cc1cc(C(=O)COc2ccccc2[N+](=O)[O-])c(C)n1-c1cccc(S(=O)(=O)N2CCOCC2)c1,10.1%
12,O=S1(=O)CC(NCc2ccccc2)C(Nc2ccc(Cl)cc2)C1 (configuration not stated),0.94%
13,C/C(=N\Nc1nc(Nc2ccccc2)nc(N2CCOCC2)n1)c1cccs1,56.8% (active)
14,N#CC1(NC(=O)COc2ccc3oc4ccccc4c3c2)CCCCC1,4.73%
15,CC(=O)Nc1ccc(S(=O)(=O)NCC2CCC(C(=O)NCCc3ccccc3)CC2)cc1 (configuration not stated),0.11%
16,CC(=O)c1sc2nc(SCC(=O)N3CCCCC3)[nH]c(=O)c2c1C,15.1%
17,COc1cc2[nH]c(=S)n(Cc3ccc(F)cc3)c(=O)c2cc1OC,0.4%
18,Cc1noc(C)c1CSCC(=O)Nc1ccc(Br)cc1Cl,-1.92%
19,Cc1cccc(NC(=O)c2ccc(S(=O)(=O)N(C)c3ccccc3)cc2)n1,13.7%
20,Cc1ccc(C(=O)Nc2ccccc2-c2ccccc2)cc1S(=O)(=O)Nc1ccccc1,2.25%
21,COc1ccc(/C=N/Nc2ccccc2C(=O)O)cc1,3.83%
22,COC(C[C@@H]1O[C@@H]1C(=O)[C@@H](C)OCc1ccccc1)OC,-3.27%
23,CCC(=O)/C(=C(/O)c1ccccc1)c1nc2ccccc2[nH]1,64.6% (active)

row,SMILES,activation
1,Cn1cc(Cl)c(C(=O)NNC(=S)Nc2cccc(Cl)c2)n1,125% (active)
2,O=S(=O)(O)c1nc2ccccc2n1Cc1ccc(Cl)cc1Cl,3.2%
3,Nc1ncnc2c1ncn2[C@@H]1O[C@H](CNCc2cccn2-c2nccs2)[C@@H](O)[C@H]1O,-1.49%
4,COc1cc(NC(=O)Nc2ccc(C)cc2)cc([N+](=O)[O-])c1,61.8% (active)
5,COc1ccc(N(CC(=O)NC2CCCCC2)C(=O)CNC(=O)c2ccco2)c(OC)c1,0.47%
6,COC(=O)c1c(-c2cccs2)csc1NC(=O)CSc1ncnc2sc(C)c(C)c12,6.7%
7,COc1ccccc1-c1cnn2c(N3CCOCC3)cc(C)nc12,34.4%
8,CCN(CC)CCN(C(=O)c1ccc(N2C(=O)CCC2=O)cc1)c1nc2cc3c(cc2s1)OCO3,6.01%
9,C=CCNC(=O)c1ccc2c3n(nc2c1)-c1ccc(C)cc1CO3,-9.75%
10,Cc1ccc(Cl)cc1NC(=O)COC(=O)C1CCCCC1,0.36%
11,CCSc1ccccc1C(=O)NCc1ccc(OC)cc1,-0.68%
12,COC(=O)c1c(NC(C)=O)sc(C(=O)Nc2ccccc2OC)c1C,47.1% (active)
13,Cc1ccc(C(=O)NCC(=O)OCC(=O)NC2CCCCCCC2)cc1,0.7%
14,Cc1cc(Nc2ccc(Br)cc2)nc2ccccc12,54.1% (active)
15,CCn1c(CSc2ncccn2)nnc1SCC(=O)N1c2ccccc2CC1C (configuration not stated),-1.92%
16,CC(=O)Oc1ccc2c(=O)oc(-c3ccc([N+](=O)[O-])cc3)nc2c1,14.1%
17,O=S(=O)(NC1CC1)c1ccc2c3c(cccc13)CC2,1.23%
18,CCOc1cc(/C=N/O)ccc1OCc1ccccc1F,50.4% (active)
19,COc1cc(OC)cc(-c2sc3ccc(OC)cc3c2-c2ccc3cc[nH]c3c2)c1,13%
20,c1ccc(-n2nnnc2-c2cccnc2)cc1,36.3%
21,Cc1c(CN2CCC(n3nccc3NC(=O)CCc3ccccc3)CC2)cnn1C,1.39%
22,O=C(CCc1nc(-c2ccccc2)no1)Nc1cccc(C(=O)NC2CC2)c1,0.82%
23,COc1ccc(NC(=O)COC(=O)c2n[nH]c3ccccc23)c(OC)c1,23.3%

row,SMILES,activation
1,CC1Cc2ccccc2N1C(=O)CSc1nnc(C2CC2)n1C (configuration not stated),93% (active)
2,COc1ccc(C(=O)N/N=C(\C)CC(=O)Nc2ccc(Cl)cn2)cc1,13.8%
3,Cc1c(C(=O)OCC(=O)N2CCCC2=O)oc2ccccc12,1.38%
4,COc1ccc(C(=O)NC(=S)N2CCNC(=O)C2CC(=O)OC(C)C)cc1 (configuration not stated),5.47%
5,Cc1c(C(=O)Nc2cccc(Cl)c2)cn2c(nc3ccccc32)c1C#N,7.03%
6,COC(=O)[C@]1(Cc2ccccc2)N[C@H](CN(C)S(=O)(=O)c2ccc(OC(F)(F)F)cc2)[C@@H]2C(=O)N(C)C(=O)[C@@H]21,-1.46%
7,COc1ccc2[nH]c(=O)c(CN(CC3CCCO3)C(=O)Nc3ccccc3)cc2c1 (configuration not stated),0.61%
8,O=C(COc1ccc(F)cc1Br)NCC1COc2ccccc2O1 (configuration not stated),2.44%
9,C=CCn1cc(Cl)cc(C(=O)Nc2ccccc2)c1=O,50.9% (active)
10,Cn1c(-c2ccc(C(=O)c3ccccc3)s2)nc2ccccc21,-15%
11,C[C@]12CC[C@H](O)CC1=CCC1C2CC[C@@]2(C)C1CC[C@@H]2NC(=O)CCC(=O)O (some centres not stated),-0.38%
12,CCCc1cc(-c2nc(-c3ccc(C)cc3)cs2)ccn1,23.7%
13,CC(C)=CCN1CCN(Cc2ccc(Oc3ncccn3)cc2)CC1CCO (configuration not stated),-1.11%
14,O=C(CCCCCN1C(=O)c2cccc3cccc(c23)C1=O)NCc1ccco1,76.8% (active)
15,Nc1ccc(-c2nnc(-c3ccccc3)o2)cc1,3.02%
16,CN1c2ccc([N+](=O)[O-])cc2C(C)(C)C12C=Cc1cc(C(=O)O)ccc1O2 (configuration not stated),0.9%
17,COCCN(C(=O)CCC(=O)Nc1nccs1)C(C(=O)NC(C)(C)C)c1ccc(Cl)cc1 (configuration not stated),0.14%
18,Cc1cc(O)c(C(=O)/C=C/c2c(F)c(F)c(F)c(F)c2F)c(=O)o1,99.4% (active)
19,Cc1cc(=O)n2[nH]c(-c3cccc(Cl)c3)cc2n1,50.5% (active)
20,COC(=O)c1c(NC(=O)CN2C(=O)NC(CCc3ccccc3)C2=O)sc2c1CCCCC2 (configuration not stated),6.43%
21,CCOc1ccc(Nc2oc(Cc3ccccc3)nc2C#N)cc1,58.1% (active)
22,CCOC(=O)c1nnn(-c2nonc2-n2cccc2)c1CN1CCC(C(=O)OCC)CC1,0.56%
23,Cc1ccc(NS(=O)(=O)c2c(C)[nH]c(=O)[nH]c2=O)cc1C,-2.23%

row,SMILES,activation
1,COc1cccc(/C=C/C(=O)Nc2ccc3c(c2)OCCO3)c1,-3.92%
2,O=C(CN(Cc1ccc(Br)cc1)S(=O)(=O)c1ccccc1)NCc1ccncc1,1.87%
3,Nc1cccc(CCc2nc3ccccc3[nH]2)c1,6.68%
4,COc1ccc2sc(-c3ccc(N(C)C)cc3)c(-c3ccc4cc[nH]c4c3)c2c1,22.1%
5,CC1CCCCC12NC(=O)N(CC(=O)Nc1ccc(S(=O)(=O)Nc3ncccn3)cc1)C2=O (configuration not stated),0.23%
6,Cc1ccc(C)c(S(=O)(=O)N2CCCOC2CNC(=O)C(=O)NC2CCCCC2)c1 (configuration not stated),2.26%
7,Cc1noc(C)c1NC(=O)Nc1ccc2c(c1)C(=O)N([C@H](C)CO)C[C@H](C)[C@@H](CN(C)S(=O)(=O)c1cn(C)cn1)O2,0.71%
8,O=C(Nc1ccc(C(=O)N2CCCCC2)cc1)c1cccc([N+](=O)[O-])c1,-1.69%
9,NC(=O)N/N=C\c1cccs1,-0.87%
10,O=C(NNC(=O)c1ccc(Cl)nc1)c1ccc(Br)cc1,-2.45%
11,CCn1c(SCC(=O)NC2CC2)nnc1-c1ccccc1OC,14.6%
12,CC1CCc2sc3nc(N4CCN(CCO)CC4)n4ncnc4c3c2C1 (configuration not stated),61.8% (active)
13,Clc1ccccc1SCc1nc2ccccc2[nH]1,-2.01%
14,CC(C)CNC(=O)C(=O)NCc1ccccc1,-0.83%
15,Cc1cc(C(=O)NNS(=O)(=O)c2ccccc2C(F)(F)F)nn1C(C)(C)C,33.2%
16,O=C(Nc1cc(S(=O)(=O)Nc2ccc(Cl)cc2)ccc1O)c1ccc(F)cc1F,111% (active)
17,Cc1ccc(C2Nc3cccc4cccc(c34)N2)cc1,30.3%
18,Cc1ccc(N2C(=O)C(NC(=O)c3c(F)cccc3F)(C(F)(F)F)C3=C2CC(C)(C)CC3=O)cc1 (configuration not stated),2.49%
19,CCCn1c(=O)c(C(=O)Nc2cc(C)ccn2)c(O)c2ccccc21,7.05%
20,CCC(c1nnnn1C1CCCC1)N(Cc1cccs1)Cc1cc2cccc(C)c2[nH]c1=O (configuration not stated),54.6% (active)
21,COc1ccc(/C=N/n2c(C)cc(C)cc2=O)cc1,-0.2%
22,COc1ccccc1-c1nnc(NC(=O)c2cccc(N3C(=O)CCC3=O)c2)o1,33.9%
23,COc1ccccc1N=Cc1c(O)c2ccccc2oc1=O,4.13%
